PLK1 PBD inh: qHTS for Inhibitors of PLK1-PDB (polo-like kinase 1 - polo-box domain): Primary Screen | Serine/threonine-protein kinase PLK1 (Homo sapiens), P53350 | Plk1 PBD binding of FITC phosphopeptide, fluorescence polarization | Potency, µM, for the others: max response, negative = inhibition, most hits filed as inhibitors | 360,000 tested, 2.8% active | AID 720504, 2013; note: potency is the fitted concentration of half-maximal effect; series mostly up to about 57 µM; % is set by controls: 0 for no effect and ±100 for the full control effect; nearly all actives have a fitted effect of over 65% in size
PI5P4Ka inh: qHTS for Inhibitors of phosphatidylinositol 5-phosphate 4-kinase (PI5P4K); PI5P4Kalpha enzyme, ADP-Glo luminescence, 60 min; hits give low values; max response, %; 330,000 tested, 1.2% active; AID 652105, 2013; active = max response of -50% or lower; inconclusive = between -30% and -50%; inactive = -30% or higher; note: value at the top dose of about 77 µM; % is set by controls: 0 for no effect and ±100 for the full control effect
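qHTS, 1536-well: enzyme/substrate mix, compound by pin tool, 5 microM ATP final; RT 60 min; ADP-Glo reagents 1 (45 min) then 2 (30 min); luminescence.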
KAT2A inh: qHTS Assay for Inhibitors of GCN5L2; GCN5L2 HAT assay, ThioGlo1 CoA-SH fluorescence; Potency, µM (doses to about 58.9 µM), for the others: at the highest dose activity change, negative = inhibition, actives largely listed as inhibitors; 390,000 tested, 0.21% active; AID 504327, 2011; note: potency is the fitted concentration of half-maximal effect; % is set by controls: 0 for no effect and ±100 for the full control effect
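Fluorescence readout, Ex340nm/Em540nm: ThioGlo1 (50uM final) reacts with free CoA thiol released as 20nM GCN5L2 acetylates H3(1-25) peptide (75uM) using acetyl-CoA (70uM). Compound and enzyme sat 15 min beforehand; 20 min room-temperature reaction.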
Rango complex inh: qHTS Assay for Inhibitors of Rango (Ran-regulated importin-beta cargo) - Importin beta complex formation; Importin subunit beta-1 (Homo sapiens), Q14974; Rango CFP/YFP FRET sensor + importin beta, 45 min; 340,000 tested, 0.031% active; AID 540263, 2011; Potency, µM (series often up to 92.2 µM), for the others: top-dose inhibition of complex formation; calls by dose curve;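 note: potency is the fitted concentration of half-maximal effect; 0% = DMSO wells and 100% = buffer wells lacking importin beta; nearly all actives have a fitted effect of over 15% in size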
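FRET biosensor Rango (snurportin 1 IBB between N-terminal EYFP and C-terminal Cerulean), 50 nM in PBS/1 mM DTT/0.02% Tween-20/0.1% BSA, preincubated 5 min RT with compound; 0.125 microM importin beta added, 45 min RT, CFP/YFP FRET ratio read.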
VDR inhibitor: Inhibitors of the vitamin D receptor (VDR): qHTS; Vitamin D3 receptor (Homo sapiens), P11473; VDR-SRC2-3 peptide fluorescence polarization, 2 h; 400,000 tested, 0.93% active; Potency, µM, without a hit: max response, negative = inhibition, most hits filed as inhibitors; note: potency is the fitted concentration of half-maximal effect; % is set by controls: 0 for no effect and ±100 for the full control effect
Target sequence (P11473 whole entry, looked up): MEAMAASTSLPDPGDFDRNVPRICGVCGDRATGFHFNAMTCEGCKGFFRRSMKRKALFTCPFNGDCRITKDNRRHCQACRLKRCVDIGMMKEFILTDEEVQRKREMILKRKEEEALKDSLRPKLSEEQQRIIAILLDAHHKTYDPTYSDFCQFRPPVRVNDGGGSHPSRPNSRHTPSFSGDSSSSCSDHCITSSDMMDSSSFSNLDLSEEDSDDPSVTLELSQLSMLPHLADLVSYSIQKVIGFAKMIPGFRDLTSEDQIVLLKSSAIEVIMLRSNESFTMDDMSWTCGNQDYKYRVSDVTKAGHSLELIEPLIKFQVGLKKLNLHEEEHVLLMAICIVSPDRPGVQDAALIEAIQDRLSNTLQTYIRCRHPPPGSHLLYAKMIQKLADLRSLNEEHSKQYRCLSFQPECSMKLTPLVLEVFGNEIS
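Inhibition of the VDR/SRC2-3 peptide interaction is quantified by fluorescence polarization. Compounds (23 nl, pintool) incubate with the reagents for 2 hours at ambient room temperature.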
Rango dissoc inh: qHTS Assay for Inhibitors of RanGTP induced Rango (Ran-regulated importin-beta cargo) - Importin beta complex dissociation; 340,000 tested, 0.071% active; Snurportin-1 (Homo sapiens) + GTP-binding nuclear protein Ran (Homo sapiens) + Importin …; Potency, µM (doses to about 46.1 µM), for the others: at the top dose activity change, negative = inhibition; Biochemical FRET Rango-importin beta, RanGTP-induced dissociation; calls by dose curve; note: potency is the fitted concentration of half-maximal effect; % of control where 0% means no effect; nearly all actives have a fitted effect of over 45% in size
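Two FRET readings bracket the reaction: one 5 min after compound meets Rango–importin beta, another 45 min after RanGTP-RCC1 (0.6 uM Ran, 0.2 uM RCC1, 2 mM GTP) is added. Only the second defines inhibition.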
An asterisk follows results filed as active; ? = inconclusive; nt = no result given; [ ] = dose if it differs, or a comment. This is a sample that favours compounds with a hit; in the whole collection about 3.6% have one here. Unless noted, calls come from the whole dose curve; as a rule, active = well fitted curve in the direction sought with a large enough effect; inconclusive = small, poorly fitted or top-dose-only effect, or another doubt; inactive = no such curve, though single readings can be large; an effect the other way counts as inactive or inconclusive.

SMILES	PLK1 PBD inh	PI5P4Ka inh	KAT2A inh	Rango complex inh	VDR inhibitor	Rango dissoc inh
CCC(=O)OCC(=O)Nc1cc(C)c(C)cc1[N+](=O)[O-]	23.8µM*	5.9	19.0%	-0.2%	-8.1%	0.5%
COc1ccc(CNC(=O)NCc2ccc(OC)c(OC)c2)cc1OC	-6.3%	nt	0.0%	-2.6%	3.9%	14.7%
CCOC(=O)c1c(S(=O)(=O)N2CCC(C(=O)N3CCN(c4cccc(C)c4C)CC3)CC2)c(C)n(C)c1C	nt	nt	-16.4%	nt	1.0%	nt
O=S(=O)(N/N=C\c1c(F)cccc1Cl)c1ccc(Cl)cc1	15µM*	0.2	-25.0%	-0.9%	?	12.4%
CCC(C)NC(=O)C1CCC(CNS(=O)(=O)c2ccc3c(c2)N(C(C)=O)CCO3)CC1 (stereo unspecified)	26.7µM*	-12.3	-3.0%	-4.8%	-29.8%	0.8%
Cc1ccc(OCC(=O)NNC(=O)Cc2ccc(S(=O)(=O)N3CCOCC3)s2)cc1	-10.0%	-61.3*	-22.0%	0.7%	-2.1%	2.1%
O=S(=O)(NCCc1csc2nc(-c3ccc(Cl)cc3)nn12)c1cccs1	nt	nt	-13.0%	nt	9.8%	nt
CC(C)(C)c1ccc2c(c1)OC(C(=O)N/N=C\c1ccc(-c3cccc(C(=O)O)c3)o1)CO2 (stereo unspecified)	18.9µM*	-15.9	-22.3%	?	?	-27.0%
O=C(Nc1ccc(F)c(Cl)c1)C1CCN(c2ncnc3c2nc2n3CCCCC2)CC1	-13.1%	-7.6	-5.0%	-3.3%	3.5%	-10.7%
O=C(Nc1ccc(N2CCOCC2)cc1N1CCOCC1)c1ccco1	26.7µM*	-9.4	-3.3%	-3.8%	?	-0.9%
C#CCOCCOCCOCCNc1nc(N2CCN(C(=O)CCCCCCCCCCNC(=O)[C@H](CCCCN)n3cc(C)nn3)CC2)nc(N2CCN(C(=O)CCCCCCCCCCNC(=O)[C@H](CCCN=C(N)N)n3cc(C[C@@H](C)CC)nn3)CC2)n1	10.4%	-51.2*	-6.8%	15.5%	38.0%	?
Cc1ccc(C(=O)Nc2cc(-c3nc4ncccc4o3)ccc2C)c(C)c1	nt	nt	-9.1%	nt	0.0%	nt
N#CC1=C(N)Oc2n[nH]c(-c3cccs3)c2C1c1cccs1 (stereo unspecified)	23.8µM*	-53.3*	1.0%	0.8%	7.0%	-9.8%
O=C(O)c1ccccc1NS(=O)(=O)c1cccc(C(F)(F)F)c1	-6.5%	nt	-15.1%	2.8%	-2.9%	19.3%
Cc1ccc(S(=O)(=O)NN2C(=O)/C(=C/c3cccn3C)SC2=S)cc1	nt	nt	2.7%	nt	nt	nt
CC(=O)N1c2c(cc(Br)cc2S(=O)(=O)N2CCN(C(=O)c3ccco3)CC2)CC1C (stereo unspecified)	4.74µM*	?	-4.5%	0.3%	?	2.7%
COC(=O)c1c(N2C(=O)CC(Sc3ccccc3C(=O)O)C2=O)sc(C)c1C (stereo unspecified)	?	-7.9	-6.0%	-5.1%	?	-9.9%
CCOc1ccc(N(C(=O)OC(C)(C)C)C(=O)c2ccc(O[Si](C)(C)C(C)(C)C)cc2)c(I)c1	nt	nt	nt	nt	2.2%	nt
COc1ccccc1CNC(=O)c1ccc(CS(=O)(=O)c2c(Cl)cccc2Cl)o1	nt	nt	-3.9%	nt	-14.8%	nt
C#CCOCCOCCOCCNc1nc(N2CCN(C(=O)CCCCCCCCCCNC(=O)[C@@H](CCC(=O)O)n3cc(CCCCCN)nn3)CC2)nc(N2CCN(C(=O)CCCCCCCCCCNC(=O)[C@H](CCCCN)n3cc(C[C@@H](C)CC)nn3)CC2)n1	-1.6%	-53.4*	-0.5%	?	10.3%	-4.6%
FC(F)(F)c1nnc(-c2ccccc2)nc1Sc1ccccc1	-20.3%	22.0	-5.7%	-2.0%	-17.4%	-3.1%
O=C(COc1ccccc1Cl)N(Cc1ccco1)Cc1ccco1	nt	nt	-7.5%	nt	12.5%	nt
COc1ccc(C(=O)CC(=O)c2ccc(C(C)(C)C)cc2)cc1	-10.6%	7.8	31.6µM*	-3.9%	-15.8%	-10.6%
CCCCCCCC/C=C\CCCCCCCC(=O)N[C@@H](CO)Cc1ccc(O)cc1	nt	nt	-25.3%	nt	30.9%	nt
COCc1nnc(NC(=O)c2cc(Cl)ccc2OC)s1	29.9µM*	nt	-4.0%	0.0%	18.2%	-13.8%
SMILES	PLK1 PBD inh	PI5P4Ka inh	KAT2A inh	Rango complex inh	VDR inhibitor	Rango dissoc inh
CCC(C(=O)NC1CC1)n1nc(C)c2c(C)n(-c3ccc(C)cc3)nc2c1=O (stereo unspecified)	2.7%	-0.1	-1.1%	0.0%	-7.7%	-3.8%
CC(NC(=O)C(=O)N1CCOCC1)C(c1cccs1)N1CCN(c2ccccc2)CC1 (stereo unspecified)	21.2µM*	1.3	0.7%	3.1%	-26.6%	1.8%
CC(=O)Nc1ccc(C(=O)Nc2nc(-c3ccccn3)cs2)cc1	23.8µM*	-19.9	-14.2%	0.0%	-24.1%	-10.6%
O=C(NCCCN1CCN(c2cccc(Cl)c2)CC1)c1cnn(-c2ccc(F)cc2)c1-n1cccc1	nt	nt	-4.5%	nt	6.2%	nt
O=C(CSc1nnnn1C1CCCC1)Nc1cccc(NC(=O)c2ccco2)c1	-4.4%	nt	1.1%	-2.3%	-3.7%	-3.4%
CN(C(=S)NC(=O)Cc1ccccc1)c1ccccc1	29.9µM*	1.1	-4.5%	0.2%	-27.9%	-2.5%
CCc1cccc(CC)c1NC(=O)/C(C#N)=C/c1ccccc1C(F)(F)F	-24.6%	5.3	32.7%	1.6%	50.1µM*	4.6%
COCCCNC(=O)/C(C#N)=C/c1c(N2CCN(c3ccc(OC)cc3)CC2)nc2c(C)cccn2c1=O	4.5%	-4.9	-7.3%	?	-17.5%	4.61µM*
Cc1ccc(S(=O)(=O)c2cnc(SCC(=O)Nc3cccc(Cl)c3)nc2N)cc1C	nt	nt	-3.5%	nt	-6.8%	nt
Cc1cc(C(=O)OCC(=O)Nc2cccc(S(=O)(=O)N3CCOCC3)c2)c(C)o1	26.7µM*	-15.5	-0.3%	-3.7%	-17.6%	0.9%
CC(=O)N1c2ccccc2C(C)(c2ccc(C)cc2)CC1(C)C (stereo unspecified)	nt	nt	-2.8%	nt	-28.2%	nt
COc1ccccc1NC(=O)c1cc2cc3ccc(OC)c(Cl)c3nc2s1	nt	nt	-24.4%	nt	0.7%	nt
O=C(Nc1ccc(Cl)cc1)Nc1cc(S(=O)(=O)N2CCOCC2)ccc1N1CCCC1	-11.1%	-0.4	-6.2%	-0.1%	-4.0%	-12.3%
COc1ccccc1CNC(=O)Cn1c(-c2cccs2)cc2cc(F)ccc21	nt	nt	-2.1%	nt	8.7%	nt
CCN(CC#CCC(O)(c1ccccc1)c1ccccc1)C(C)C	26.7µM*	1.5	-2.8%	-2.8%	-26.5%	1.2%
CCOc1cccc2c1Oc1nc(-c3ccccc3)nc(SCC(=O)Nc3ccc(F)cc3)c1C2	nt	nt	1.0%	nt	-7.2%	nt
COc1ccc(NC(=O)CNS(=O)(=O)c2cccc3nonc23)c(OC)c1	29.9µM*	-9.0	-12.6%	-3.6%	2.9%	6.2%
CC(=O)NC(CC(=O)OCC(=O)c1c(N)n(C)c(=O)n(C)c1=O)c1ccccc1 (stereo unspecified)	23.8µM*	-17.5	-2.8%	1.5%	?	2.5%
O=C(Nc1ccc2c(c1)OCCO2)C(c1ccnc2ccccc12)n1c(=O)c(-c2ccco2)nc2ccccc21 (stereo unspecified)	-16.0%	?	nt	nt	nt	nt

Screens deposited in PubChem by National Center for Advancing Translational Sciences (NCATS).
